From PubChem
CHT allo act: allosteric activators of human choline transporter CHT; Q9GZV3; CHT-expressing cells, membrane potential dye, choline EC20; stronger effect = higher value; LV-AA mutant CHT in HEK293 cells; B-score at 10 µM; hit rate 0.49% among 310,000; AID 488977;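 active = initial fluorescence not abnormally high and integrated response B-score, plate-corrected, over 3 SD above library mean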
CHT inh: human CHT choline transport inhibition; AID 488975; Q9GZV3; hit rate 0.86% among 310,000; B-score at 10 µM; CHT-expressing cells, membrane potential dye, choline response; stronger effect = lower value;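 active = B-score over 3 SD under the library average, and starting fluorescence ratio not unusually high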;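 note: choline stimulus applied at its EC90 after an EC20 pre-addition; B-score computed on integrated fluorescence ratio after choline addition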
PGE2 EP2 inh: EP2 receptor (human) inhibition. AID 1422. hit rate 0.52% among 260,000. C6 glioma cells expressing human EP2, cAMP TR-FRET; cells stimulated with saturating PGE2. inhibition, % at 25 µM;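 active = percent inhibition above 40 after rounding to a whole number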;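 note: rat C6 glioma host cells with rolipram phosphodiesterase inhibitor present; the protocol text gives 20 µM as final concentration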
Target sequence (P43116 whole entry, looked up): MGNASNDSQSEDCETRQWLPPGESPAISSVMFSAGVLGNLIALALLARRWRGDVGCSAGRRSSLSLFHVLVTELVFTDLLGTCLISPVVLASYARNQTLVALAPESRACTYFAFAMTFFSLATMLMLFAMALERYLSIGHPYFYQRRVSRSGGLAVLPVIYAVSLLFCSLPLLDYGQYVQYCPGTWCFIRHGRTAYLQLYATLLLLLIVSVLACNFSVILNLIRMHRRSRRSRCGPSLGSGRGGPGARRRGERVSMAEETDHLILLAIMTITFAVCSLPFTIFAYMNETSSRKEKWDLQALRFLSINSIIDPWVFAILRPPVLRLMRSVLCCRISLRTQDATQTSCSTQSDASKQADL
EP2 mod: modulates human prostaglandin E2 receptor EP2 signaling; EP2-expressing cells, cAMP HTRF FRET, PGE2 co-stimulation; induction, % at 25 µM; hit rate 0.83% among 260,000; AID 940;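 active = compounds whose cAMP rise, as percent of the full-agonist control response, exceeds 60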;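 note: rat C6 glioma line stably carrying human EP2 under a CMV promoter; the protocol text gives 20 µM as final concentration; 100% = response of wells given 1 µM PGE2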
Active calls of the source: *; i = inactive; . = not tested or not shown; ! = a repeat was not active. Rows were chosen to be rich in hits. Some 2% of all compounds tested hit in one or more screens of this group.

SMILES | CHT allo act | CHT inh | PGE2 EP2 inh | EP2 mod
CC(NCCc1ccc(O)cc1)C(O)c1ccc(O)cc1 (stereo unspecified) | i | i | 15.8 | 33.0
CC1(C)CC(=O)C2=C(C1)Nc1ccccc1NC2c1ccc(O)cc1O (stereo unspecified) | . | . | 8.3 | -9.6
COC(=O)CSc1cc(SCC(=O)OC)c(C#N)c(SCC(=O)OC)c1 | i | i | 54.9* | 6.7
CCCC(c1nnnn1Cc1ccco1)N1CCN(c2ccccc2F)CC1 (stereo unspecified) | . | . | 9.0 | -9.1
O=C(NC1CCSc2ccccc21)c1ccc([N+](=O)[O-])cc1 (stereo unspecified) | i | i | . | .
S=C(Nc1ccccc1)NC1CC2CCC(C1)N2Cc1ccco1 (stereo unspecified) | . | . | 12.4 | -33.0
COc1ccc(-c2cc(C(=O)NNC(=O)c3csc(N4CCOCC4)n3)c3ccccc3n2)cc1 | i | i | . | .
CC(C)(C)C1=NN(CC(=O)N2CCCC2)C(=O)c2cc3ccccc3n2C1 | . | . | . | -14.0
COc1ccc(S(=O)(=O)Nc2ccc(F)c(F)c2)cc1Cl | i | -6.44* | 11.1 | -12.2
CCCCn1nc2cc(C(=O)NCCc3ccc(C)cc3)ccc2c1OCC | i | i | 11.4 | -33.3
O=C1NC(=O)N(c2cccc(Br)c2)C(=O)/C1=C/c1cccc(O)c1 | . | . | 9.0 | -1.2
CC(C)(C)N1C(=O)Cc2c1nc(N)c1c(N)nc(N3CCCCC3CO)c(C#N)c21 (stereo unspecified) | i | i | 44.1* | -29.1
C=CCc1cc(CN2CCC(C(=O)c3cccnc3)CC2)cc(OC)c1OC | . | . | 8.3 | 72.0*
CCc1nc2sc3c(c2c2nnc(SCC(=O)NCc4ccc5c(c4)OCO5)n12)CCC(C)C3 (stereo unspecified) | . | . | 13.7 | 80.4*
Cn1c(=O)c2[nH]c(N3CCN(CCO)CC3)nc2n(C)c1=O | . | . | 5.3 | -26.4
N#CC1(Nc2ccc(-c3ccc(NC4(C#N)CCCC4)cc3)cc2)CCCC1 | . | . | 54.6* | -18.6
COC(=O)c1sc(-c2cccs2)cc1NC(=O)/C=C/C(=O)O | i | i | 62.8* | -110.2
COCCCNC(=O)C(=O)NCCN1CCOCC1 | . | . | 8.4 | -0.2
COc1ccccc1-n1c(SCC(=O)Nc2cc(Cl)ccc2Cl)nc2ccccc2c1=O | . | . | 11.1 | 25.1
CCOC(=O)CC(=O)CSc1nc2c(C)ccc(C)c2cc1CC | . | . | 14.1 | 95.2*
C(CCc1nnc2c(n1)CCCC2)Cc1nnc2c(n1)CCCC2 | . | . | 45.2* | 10.4
O=C(Nc1ccc(N2CCN(C(=O)c3ccccc3)CC2)cc1)c1ccc([N+](=O)[O-])o1 | . | . | 49.0* | -47.6
CCOc1ccc(C2C(C#N)=C(C)NC3=C2C(=O)c2ccccc23)cc1 (stereo unspecified) | i | i | 5.8 | 6.5
COc1ccccc1NC(=O)C(NC(=O)OC(C)(C)C)C(C)OCc1ccccc1 (stereo unspecified) | i | i | 3.6 | 62.8*
CCOc1ccc(N(C(=O)c2ccco2)C(C(=O)NC2CCCC2)c2ccccc2)cc1 (stereo unspecified) | . | . | 5.9 | 60.5*
SMILES | CHT allo act | CHT inh | PGE2 EP2 inh | EP2 mod
O=C(O)c1cccc(N=Nc2c(S(=O)(=O)O)ccc3c2C(=O)c2ccccc2C3=O)c1O | . | . | 46.1* | -33.5
CN(C)C1=NC[C@H](Cc2ccccc2)N1CC1CCC(C(C)(C)C)CC1 (stereo partly specified) | 15.3* | i | . | .
O=C(O)c1ccncc1.O=C(O)c1ccncc1.[NH2-].[NH2-].[Pt] | . | . | 51.3* | -14.3
COc1cccc(NC(=O)CSc2nnc(-c3ccco3)c(-c3ccco3)n2)c1 | i | -7.35* | . | .
Cn1ccc2cc(NS(=O)(=O)c3ccc4c(c3)oc(=O)n4C)ccc21 | . | . | 4.0 | -72.4
N#Cc1cc2c(nc1SCc1ccccc1)CCC2 | i | i | 42.2* | 39.6
CC(C)(C)c1ccc(C2=CSC3=NCCN23)cc1 | i | i | . | .
Nc1ccc2nc(-c3cccs3)[nH]c2c1 | i | i | 93.3* | 4.3
COC(=O)[C@H]1[C@@H]2C[C@H]3c4[nH]c5ccccc5c4CCN3C[C@H]2CC[C@@H]1O | . | . | 41.2* | 9.5
COc1ccc(CN(Cc2cccn2C)S(=O)(=O)c2ccccc2)cc1 | i | i | 13.9 | 69.1*
C[C@H](CCC(=O)O)[C@H]1CC[C@@]2(C)[C@@H]3C(=O)C[C@H]4C(C)(C)[C@@H](O)CC[C@]4(C)[C@H]3C(=O)C[C@]12C | . | . | 46.3* | 31.5
CC1=NNC(=S)NCCCN2CCN(CCCNC(=S)NN=C(C)C=NNC(=S)NCCCN3CCN(CCCNC(=S)NN=C1)CC3)CC2 | . | . | 44.9* | 55.9
CC(=O)N(Cc1ccc(F)cc1)Cc1cc2cc(C)c(C)cc2[nH]c1=O | . | . | 12.4 | -39.8
CC(C)Cc1nc(N2CCN(C(=O)c3ccco3)CC2)c(C#N)c2c1CCCC2 | i | i | . | .
CCC(C)(C)n1nnnc1C(c1cc2ccc(C)c(C)c2[nH]c1=O)N1CCC(O)CC1 (stereo unspecified) | . | . | 10.4 | -99.4
CN(CCO)c1cc(NCCCN2CCC(Cc3ccccc3)CC2)c2nonc2c1[N+](=O)[O-] | i | i | 6.2 | -21.5
CCc1nc2sc3c(c2c2nnc(SCC(=O)Nc4ccccc4C(F)(F)F)n12)CCCC3 | . | . | 6.3 | -9.7
O=C(CSc1nnnn1-c1cccc(F)c1)NCc1ccc2c(c1)OCO2 | . | . | 11.2 | -17.2
Cc1ccc2nc(-c3ccc(NC(=O)c4ccc(N)cc4)c(S(=O)(=O)O)c3)sc2c1 | . | . | 45.9* | -11.6
CCOC(=O)C(C)n1nc(CC)n2c(cc3ccsc32)c1=O (stereo unspecified) | . | . | . | 7.9
COC(=O)c1cc(-c2ccc(C=C3C(=O)OC4(CCCC4)OC3=O)o2)ccc1Cl | . | . | 88.0* | -106.7
CCCS(=O)(=O)C(=C(Nc1ccccc1)Nc1ccccc1)S(=O)(=O)CCC | i | i | 5.2 | 63.0*
COc1ccc(C2CC(c3ccccc3)=NN2c2ccc(S(N)(=O)=O)cc2)cc1OC (stereo unspecified) | i | i | 5.2 | -4.5
C[C@H](CCC(=O)NN)[C@@H]1CC[C@@H]2[C@H]3CC[C@H]4C[C@@H](O)CC[C@]4(C)[C@@H]3CC[C@]21C | . | . | 48.9* | 21.4
Cn1c(SCC#N)nnc1-c1ccncc1 | . | . | 9.3 | -18.1
SMILES | CHT allo act | CHT inh | PGE2 EP2 inh | EP2 mod
Cc1onc(-c2ccccc2)c1C(=O)N[C@@H]1C(=O)N2[C@@H]1SC(C)(C)[C@@H]2C(=O)O | . | . | . | 26.0
CCCc1nc(-c2ccc(-c3ccc(C)cc3)nc2OCC)no1 | . | . | 12.3 | 69.3*
Cc1ccccc1C1C(C#N)=C(N)NC(S)=C1C#N (stereo unspecified) | . | . | 14.3 | 70.6*
Cc1cc2ccc(OC(=O)c3ccc(N=C(N)N)cc3)cc2oc1=O | . | . | 116.0* | 4.0
COc1ccccc1-c1nnc2n1N=C(c1ccc(O)c(O)c1)CS2 | i | i | 4.4 | -5.0
COc1ccc(Cl)cc1NC(=O)/C=C/C(=O)O | i | i | 3.2 | 8.0
COc1ccccc1CNS(=O)(=O)c1ccc(-c2cc(C)no2)cc1 | 6.45* | i | . | .
CCc1ccc(S(=O)(=O)/N=C2/C=C(Sc3ncn[nH]3)C(=O)c3ccccc32)cc1 | i | i | 61.0* | -95.9
COc1ccc(C2(NC(=O)CCc3c(C)noc3C)CCCCC2)cc1 | . | . | 9.1 | -33.4
COc1ccccc1Cc1nnc(NC(=O)Cn2ccc3ccc(F)cc32)s1 | . | . | 3.2 | -16.8
Cc1cc(Cl)ccc1N=c1ssnc1Cl | i | i | 76.5* | -54.7
Cc1ccc(CNC(=O)CSCc2ccccc2)cc1 | i | i | 12.7 | 23.7
Cc1ccc(C)c2nc3c(cc12)CN(Cc1ccco1)C(=O)CO3 | . | . | 1.2 | -9.2
